Screens deposited in PubChem by National Center for Advancing Translational Sciences (NCATS).
This is a sample that favours compounds with a hit; in the whole collection about 8% have one here.
SW480 rereplic = induces DNA re-replication in SW480 colon adenocarcinoma cells; Potency, µM (doses to about 46.1 µM), most hits filed as activators; SW480 DNA re-replication, Hoechst DNA content imaging, 48 h; 340,000 tested, 1.8% active; AID 624297; further: nearly all actives have a fitted effect of over 55% in size
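Quantitative HTS format with DMSO vehicle controls; 48 hr drug incubation at 37 C, then 40 min Hoechst staining and scanning imager measurement at 405 nm excitation.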
KB-V1 cytotox = KB-V1 MDR subline cytotoxicity; KB-V1 MDR cells viability, CellTiter-Glo, 72 h; Potency, µM (top dose mostly 46.1 µM), actives largely listed as cytotoxic; 400,000 tested, 3.4% active; AID 1347076; further: nearly all actives have a fitted effect of over 60% in size
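Cells of the MDR subline KB-V1 are plated, dosed with compound at multiple concentrations, and incubated 72 h at 37 degrees C; CellTiter-Glo is then added and luminescence read after 10 min.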
HT1080 IDH1KD tx = kills HT-1080 cells with IDH1 knockdown; HT-1080 IDH1 knockdown viability, ATP luminescence, 48 h; Potency, µM (highest dose often 46.1 µM), usual class: cytotoxic; 360,000 tested, 2% active; AID 686971
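% activity derives from luminescence (CellTiter-Glo), normalised to DMSO and no-cell wells. HT-1080-IDH1KD cells, 750/well, had 48 h compound exposure at 37 °C.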
MCF10A rerep = inducers of DNA re-replication in MCF 10A breast cells. MCF 10A DNA re-replication, Hoechst nuclear intensity, 48 h. Potency, µM (top dose mostly 46.1 µM), actives largely listed as activators. 350,000 tested, 2.9% active; further: nearly all actives have a fitted effect of over 50% in size
KB-3-1 tox = kills parental KB-3-1 adenocarcinoma cells | KB-3-1 viability, CellTiter-Glo ATP luminescence, 72 h | 400,000 tested, 1.4% active | AID 1347075 | Potency, µM (highest dose often 46.1 µM), hits mostly cytotoxic; further: nearly all actives have a fitted effect of over 60% in size
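Parental KB-3-1 adenocarcinoma cells in phenol-red-free DMEM with 10% FBS were pin-treated with compounds at several concentrations, incubated 72 h at 37 °C, and viability read by CellTiter-Glo luminescence; concentration-effect curves were fitted after normalization.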
HT1080NT lethal = kills 2HG-producing HT-1080-NT fibrosarcoma cells; AID 686970; Potency, µM (top dose mostly 46.1 µM), usual class: cytotoxic; 360,000 tested, 1.6% active; HT-1080-NT fibrosarcoma viability, CellTiter-Glo ATP luminescence, 48 h;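 further: NT is the 2HG producing partner of a matched IDH1 knockdown line; nearly all actives have a fitted effect of over 55% in size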
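A 48-hour cytotoxicity screen used HT-1080-NT cells plated 2 hours before compound delivery. ATP-based CellTiter-Glo luminescence measured viability, normalized to DMSO and no-cell controls.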
Numbers stand for hits; i = inactive; ? = inconclusive; nt = not tested or not shown; ! = repeats disagree; [ ] = another dose, or the depositor's remark. The call rests on the fitted dose curve; in most records, active means well fitted curve in the direction sought with a large enough effect; inconclusive means small, poorly fitted or top-dose-only effect, or another doubt; inactive means no such curve, though single readings can be large; an effect the other way counts as inactive or inconclusive.

SMILES | SW480 rereplic | KB-V1 cytotox | HT1080 IDH1KD tx | MCF10A rerep | KB-3-1 tox | HT1080NT lethal
CN(C)P(=O)(NC(=O)c1cccn1C)N(C)C | i | i | i | i | i | i
COc1ccc(OC(=O)Nc2ccccc2)cc1 | i | i | i | i | i | ?
CCCC(C)C1(CC)C(=O)NC(=Nc2ccccc2)NC1=O (centres undefined) | i | ? | i | i | ? | i
NCCc1ccc(OCc2ccccc2)c(OCc2ccccc2)c1 | ? | 23µM | ? | ? | ? | i
C/C=C(\C)C(=O)N[C@@H](c1ccccc1)[C@@H](O)C(=O)O[C@H]1C[C@@]2(O)[C@@H](OC(=O)c3ccccc3)C3[C@](C)(C(=O)[C@H](OC(C)=O)C(=C1C)C2(C)C)[C@H](O)C[C@H]1OC[C@@]31OC(C)=O (some centres undefined) | 1.46µM | ? | 0.0052µM | 0.231µM | 0.0073µM | 0.0461µM
CCCCn1c(O)c(C(CC)=Nc2ccc(OCC)cc2)c(=O)[nH]c1=O | i | 21µM | i | i | ? | i
Cc1ccccc1NC(=O)c1cc(-c2ccccc2)n(CCCN2CCOCC2)c1C | i | i | i | i | i | i
CCN(CC)C(=O)c1ccc(NC(=O)CCCSc2ccccc2)cc1 | i | i | i | i | i | i
C=C1C(=O)OC2CC3(C)OC3CCC(C)=CC(OC(C)=O)C12 (centres undefined) | i | i | 15µM | 5.2µM | ? | i
COc1cccc2c1C(=O)c1c(O)c3c(c(O)c1C2=O)CC(O)(C(C)=NO)CC3OC1CC(N)C(O)C(C)O1 (centres undefined) | i | i | 10µM | i | ? | ?
CC(C)[C@@]1(NC(=O)[C@@H]2C[C@@H]3c4cccc5[nH]cc(c45)C[C@H]3N(C)C2)O[C@@]2(O)[C@@H]3CCCN3C(=O)[C@H](Cc3ccccc3)N2C1=O | 18.4µM! | i | i | 20.6µM! | i | i
COc1ccc(OC)c(-n2c(O)c(C=Nc3c(C)n(C)n(-c4ccccc4)c3=O)c(=O)[nH]c2=O)c1 | ? | i | i | ? | i | i
CCOP(=O)(OCC)OCC | i | i | i | i | i | i
O=c1[nH]c(=O)n(Cc2ccc(F)cc2)c(O)c1/C=N/Nc1ccccc1 | i | i | 2.3µM | i | i | 2.3µM
Cc1sc2ncnc(N3CCC(C(=O)Nc4ccc(C#N)c(Cl)c4)CC3)c2c1C | i | i | ? | 13µM | i | ?
CC(C)[C@H]1CC2C3CC=C4C[C@@H](O)CC[C@]4(C)C3CC[C@]2(C)[C@H]1O (some centres undefined) | ? | i | i | 18.4µM | i | i
CC1CN=C(Nc2ccccc2)S1 (centres undefined) | i | i | i | i | i | i
CCOC(=O)[C@]12Cc3cc(OC)ccc3[C@H]1N(C(C)C)C(=O)c1cc(OC)ccc12 | nt | 6.5µM | 21µM | nt | 10µM | 21µM
O=c1c(C=NCCN2CCNCC2)c(O)n(C2CCCCC2)c(=O)n1C1CCCCC1 | ? | ? | ? | ? | i | 20µM
COc1ccc(NC(=O)CN(C)C(=O)CSC(c2ccccc2)c2ccccc2)cc1 | i | i | i | i | ? | i
COC1=C(C)C(=O)c2c(c(COC(N)=O)c3n2C[C@@H]2[C@@H]3N2C)C1=O (some centres undefined) | nt | ? | nt | nt | i | nt
CCOC(=O)[C@]12Cc3ccccc3[C@H]1N(C(C)C)C(=O)c1cc(OC)ccc12 | nt | 4.1µM | 16µM | nt | 3.7µM | ?
CCOc1ccc2nc(N=Nc3c(O)[nH]c(=S)[nH]c3=O)sc2c1 | i | i | i | ? | i | i
C=C1C(O)(c2ccccc2)C2CC[N+]1(C)CC2 (centres undefined) | 1.2µM | i | i | ? | i | i
COC(=O)C(O)(c1ccc(NC(=S)NC(=O)c2ccc(Cl)cc2Cl)c(C)c1)C(F)(F)F (centres undefined) | i | ? | ? | ? | ? | ?
SMILES | SW480 rereplic | KB-V1 cytotox | HT1080 IDH1KD tx | MCF10A rerep | KB-3-1 tox | HT1080NT lethal
CC(C)n1c(=O)c(C=Nc2ccc(S(N)(=O)=O)cc2)c(O)n(Cc2ccco2)c1=O | ? | i | i | i | i | i
Nc1ccc2cc(Br)ccc2c1 | i | i | i | i | i | i
CCOC(=O)[C@]12Cc3cc(Cl)ccc3[C@H]1N(C1CCCCC1)C(=O)c1ccccc12 | nt | ? | 2.3µM | nt | 1.6µM | 2.3µM
Cc1ccc(C(=O)O)cc1N=Nc1c(O)[nH]c(=O)[nH]c1=O | i | i | i | i | i | i
COc1cc(C)cc2oc(=O)c(CC(=O)N3C[C@H]4C[C@@H](C3)c3cccc(=O)n3C4)c(C)c12 | i | i | i | i | i | i
O=C(Nc1ccc(Cl)cc1C(=O)c1ccccc1)c1ccc(Br)o1 | i | ? | ? | i | i | i
C[C@]12CC[C@@H](O)CC1=CCC1C2CC[C@]2(C)C(=O)[C@H](F)CC12 (some centres undefined) | i | i | i | i | i | i
COc1ccccc1NC(=O)c1cn(CCC#N)nc1-c1ccc(F)cc1 | i | i | i | i | i | i
Clc1ccc(COC(Cn2ccnc2)c2ccc(Cl)cc2Cl)c(Cl)c1 (centres undefined) | ? | ? | ? | 11.6µM | i | 23.1µM
COc1cc(OC)c(/C=C2\C(=O)Nc3ccccc32)c(OC)c1 | 11.6µM | 8.2µM | 2.59µM | 5.17µM | 4.11µM | ?
[O]=[Cr](=[O])([OH])[O][Cr](=[O])(=[O])[OH] | ? | nt | nt | 12µM! | nt | nt
COC(=O)C1=C(c2ccc(F)cc2F)C[C@@H]2CC[C@H]1N2C(=O)N1CCC(O)(c2ccc(Cl)cc2)CC1 | i | i | i | 7.3µM | ? | i
Brc1ccc2c(c1)CN(CC1CCCCC1)Cc1cnnn1-2 | nt | 18µM | i | nt | i | i
CCOC(=O)[C@]12Cc3cc(OC)ccc3[C@H]1N(Cc1ccccc1)C(=O)c1ccccc12 | i | ? | i | i | ? | i
O=C(CN1CCCCC1)c1cccc(Br)c1 | ? | i | i | i | i | i
CCCCn1nnnc1C(CCc1ccccc1)N1CCC(n2c(=O)[nH]c3ccccc32)CC1 (centres undefined) | nt | 4.11µM | ? | nt | ? | ?
